This note sets out measurements from PMC4336329 (PLoS ONE, 2015).

Structures are written as SMILES. The campaign covered roughly 310,000 compounds. About 2,200 (0.71%) showed an effect of 50% or more. Effects have a minus sign here. For the sample, strong results were picked, then their nearest neighbours and some compounds at random.

For this experiment, the target named is human ether-à-go-go-related gene (hERG) potassium channel (human, UniProt Q12809). Nature of the experiment: primary screen, population patch clamp on CHO cells stably expressing hERG; higher = less effect of the substance.
Chain of human ether-à-go-go-related gene (hERG) potassium channel (Q12809 whole entry, looked up): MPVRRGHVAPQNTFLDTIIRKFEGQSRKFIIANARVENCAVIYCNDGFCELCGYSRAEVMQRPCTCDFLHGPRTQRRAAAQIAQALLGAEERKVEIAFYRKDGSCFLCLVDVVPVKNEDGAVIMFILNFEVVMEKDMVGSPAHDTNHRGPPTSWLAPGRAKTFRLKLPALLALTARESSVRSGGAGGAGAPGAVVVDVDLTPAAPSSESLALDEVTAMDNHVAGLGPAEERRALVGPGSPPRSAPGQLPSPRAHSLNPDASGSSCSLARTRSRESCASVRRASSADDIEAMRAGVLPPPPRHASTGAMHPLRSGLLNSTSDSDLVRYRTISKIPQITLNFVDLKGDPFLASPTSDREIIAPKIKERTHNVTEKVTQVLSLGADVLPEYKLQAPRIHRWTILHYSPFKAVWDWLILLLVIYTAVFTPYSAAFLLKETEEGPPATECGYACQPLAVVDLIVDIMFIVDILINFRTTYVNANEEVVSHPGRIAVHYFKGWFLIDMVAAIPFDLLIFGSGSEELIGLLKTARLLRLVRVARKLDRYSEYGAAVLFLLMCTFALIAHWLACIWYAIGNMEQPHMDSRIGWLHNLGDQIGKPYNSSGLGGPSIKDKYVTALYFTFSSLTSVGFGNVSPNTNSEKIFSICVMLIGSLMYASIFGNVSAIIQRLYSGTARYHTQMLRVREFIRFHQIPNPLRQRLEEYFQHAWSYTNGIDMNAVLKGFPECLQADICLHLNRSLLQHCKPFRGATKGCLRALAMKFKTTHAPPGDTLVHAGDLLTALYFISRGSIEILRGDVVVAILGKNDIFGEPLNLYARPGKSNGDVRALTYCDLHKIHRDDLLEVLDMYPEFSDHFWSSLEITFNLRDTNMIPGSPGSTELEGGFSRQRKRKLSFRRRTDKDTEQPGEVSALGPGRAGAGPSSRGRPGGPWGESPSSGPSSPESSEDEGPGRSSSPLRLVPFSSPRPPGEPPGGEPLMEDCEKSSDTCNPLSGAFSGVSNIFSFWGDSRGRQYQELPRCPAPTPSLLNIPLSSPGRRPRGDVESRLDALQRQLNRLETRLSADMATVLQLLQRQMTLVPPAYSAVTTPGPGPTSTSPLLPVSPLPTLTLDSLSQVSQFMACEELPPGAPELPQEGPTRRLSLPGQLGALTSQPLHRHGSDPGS
As for `Cc1ccccc1OCC(=O)Nc1ccccc1N1CCC(C)CC1`, the “hERG current change (%, negative = inhibition) at 1uM” value was 18.9%. Regarding `CCOC(=S)SCC(=O)Nc1nc(-c2ccc(Br)cc2)cs1`, the “hERG current change (%, negative = inhibition) at 1uM” value was -92%. The same measure for `O=C(Nc1nc(-c2ccc3c(c2)OCCO3)cs1)C1CCCC1`: 8.23%. Next, `CCOC(=O)C1=C(c2ccccc2)NC(=O)N(C(C)=O)C1c1cccc([N+](=O)[O-])c1` (stereo not shown): 10.2%.

Regarding `O=C(c1cc(Br)ccc1Cl)N1CCN(c2ccc(N3CCOCC3)nn2)CC1`, the “hERG current change (%, negative = inhibition) at 1uM” value was 5.71%. The same measure for `Cc1cc(C)cc(C(=O)N(CCc2ccccc2)C2CC3CCC(C2)N3C)c1.Cl` (stereo not shown): -18%; for `COc1ccc(CCNC(=O)CO/N=C/c2cc3c(cc2Br)OCO3)cc1OC`: 14.5%; for `Cc1nc2sccn2c(=O)c1S(=O)(=O)N1CCN(c2ccc(F)cc2)CC1`: -23%. The same measure for `COc1ccc(-c2cc(N)n(S(=O)(=O)Cc3ccccc3)n2)c(OC)c1`: -4.34%; for `O=C(CN(Cc1ccccc1)S(=O)(=O)c1ccc(Br)cc1)NCC1CCCO1` (stereo not shown): -80.5%; for `COCCNc1nc(SCC(=O)N2CCN(c3ccccc3OC)CC2)nc2ccccc12`: -92.9%.

Turning to `CCOC(=O)C1=NN(c2ccc(C)cc2)C2(S1)SC(C(C)=O)=C(C)N2c1ccccc1` (stereo not shown), the “hERG current change (%, negative = inhibition) at 1uM” value was 8.85%.

Regarding `COCCn1c(C)cc(C(=O)CSc2nc(C)c(C)c(C)n2)c1C`, the “hERG current change (%, negative = inhibition) at 1uM” value was 9.29%.

For the compound `CN(C)C1=NC[C@H](Cc2ccccc2)N1CCCC1CCCC1`, the “hERG current change (%, negative = inhibition) at 1uM” value is -56.8%. Consider `CCCc1cc(=O)[nH]c(SCC(=O)N(C)C2CCCCC2)n1`, for which the “hERG current change (%, negative = inhibition) at 1uM” value was 13.3%. The same measure for `CCOC(=O)Cn1c2c(c(=N)c3c1CCC3)CCC2.Cl`: 10.2%. The same measure for `CNc1nc(C)nc(-n2nc(C)cc2C)n1`: 9.5%; for `COc1cccc(C(=O)Nc2ccc(Cl)c(C(F)(F)F)c2)c1`: 8.09%; for `COc1ccc(C(=O)NC2CC2)cc1OC1CCN(Cc2ccccc2O)CC1`: -91.5%. `COC(=O)C1=C(c2ccc(F)cc2OCc2ccccc2)C[C@@H]2CC[C@H]1N2C(=O)NCCNC(C)=O`: the “hERG current change (%, negative = inhibition) at 1uM” value was 16.4%. The same measure for `c1ccc(-c2oc3ncnc(NCCCN4CCOCC4)c3c2-c2ccccc2)cc1`: 0.244%. Next, `CCn1c(=N)c(C(=O)NCCCOC)cc2c(=O)n3cccc(C)c3nc21`: -47%; `CC1=CC(=O)C=C(C)C1=NOc1ccc([N+](=O)[O-])cc1`: -11.7%. Consider `COc1ccc(C(=O)NC2CC2)cc1OC1CCN(Cc2ccc(F)cc2)CC1`, for which the “hERG current change (%, negative = inhibition) at 1uM” value was -81.9%.

`CC(C)(CN=C1NS(=O)(=O)c2ccccc21)CNC(=O)CN1C(=O)c2ccccc2C1=O`: the “hERG current change (%, negative = inhibition) at 1uM” value is -1.01%. Next, `COCCNC(=O)COC(=O)c1cccnc1SC`: 12.8%; `COc1cc(O)c(C(CC(=O)N2CCCC(C)C2)c2ccc3c(c2)OCO3)c(OC)c1` (stereo not shown): 14.5%; `NC(=O)C1CCCN(CC(O)COCc2ccc(Cl)cc2)C1.O=C(O)C(=O)O` (stereo not shown): 11.5%. Consider `CCN(CC)C(=O)CSc1nc2c(sc(=S)n2Cc2ccco2)c(=O)n1-c1ccccc1`, for which the “hERG current change (%, negative = inhibition) at 1uM” value stood at 5.26%. The same measure for `COC(=O)C1=C(N)Oc2cc(C)[nH]c(=O)c2C1c1ccccc1OC` (stereo not shown): 9.49%. In the case of `COc1ccc(NC(=O)CN2CC(c3ccccc3)CC2=O)cc1OC` (stereo not shown), the “hERG current change (%, negative = inhibition) at 1uM” value is on record as 12.3%. The same measure for `N#Cc1ccc(CSc2nnc(-c3cccnc3)n2-c2ccccc2)cc1`: -26.5%; for `COc1ccc(-c2oc3ncn(CCN4CCOCC4)c(=N)c3c2-c2ccc(OC)cc2)cc1`: -7.75%; for `Cl.Cn1c(=N)n(CC(O)c2ccco2)c2ccccc21` (stereo not shown): 1.97%. Next, `CCOc1cc(C#N)ccc1OCC(=O)N1CCN(C(=O)c2cccs2)CC1`: -16.1%; `CC(C)CCC(CCNCc1ccccn1)c1ccc2c(c1)OCO2.Cl` (stereo not shown): -79.1%. Next, `COc1ccc(C(=O)NCCN2CCN(C(=O)c3ccc(OC)cc3)CC2)cc1`: -22.1%.

`CC1CCC(C(C)C)C(OC(=O)Cn2c(-c3ccc(Cl)cc3)[n+](C)c3ccccc32)C1.[Cl-]` (stereo not shown): the “hERG current change (%, negative = inhibition) at 1uM” value was -58%. The same measure for `CN1CCN(CCN2CCn3c2nc2ccccc23)CC1.Cl`: 5.64%; for `CC(C)(C)OC(=O)N1CCC(C(N)=O)CC1`: 5.04%; for `COc1cc(NS(=O)(=O)c2ccc(NC(=O)COc3ccccc3Cl)cc2)nc(OC)n1`: 4.62%. `CCOc1cc(CO)cc(Br)c1OCC(=O)Nc1ccccc1C`: the “hERG current change (%, negative = inhibition) at 1uM” value worked out at 6.36%.

Take `CS(=O)(=O)N1CCc2cc(C(=O)Nc3ccc(COCC(F)(F)F)cc3)ccc21`: the “hERG current change (%, negative = inhibition) at 1uM” value was determined as 10.4%.

Turning to `CCOC(=O)C1(Cc2cccc(F)c2)CCN(Cc2cnn(CC)c2)CC1`, the “hERG current change (%, negative = inhibition) at 1uM” value is given as -4.74%.

As to `CCN(CC1CCCN(CCc2cccc(OC)c2)C1)C(=O)c1ccoc1` (stereo not shown), the “hERG current change (%, negative = inhibition) at 1uM” value was -14.5%.

`CCCCC(O)(CCN1CCOCC1)c1ccc(Cl)cc1.Cl` (stereo not shown): the “hERG current change (%, negative = inhibition) at 1uM” value is on record as -51.3%.

With `COc1cc(C)ccc1OCc1cc(C(=O)N(C)CCCN2CCOCC2)no1`, the “hERG current change (%, negative = inhibition) at 1uM” value is recorded as -7.67%. The same measure for `CC(=O)Nc1cccc(NC(=O)CSc2ncc(C(=O)Nc3ccc(F)cc3)c(=O)n2C)c1`: -3.89%; for `Cc1ccc(-c2nnc3ccc(SCC(=O)NCc4ccco4)nn23)cc1`: 4.96%; for `O=[N+]([O-])c1cc(C(F)(F)F)cc([N+](=O)[O-])c1NN=C1CCCCC1`: 9.66%. Next, `COc1ccc(C[C@H]2CN3C(=NC[C@@H]3Cc3ccc(O)cc3)N2C[C@H](C)NC(=O)c2ccc(C)c(Br)c2)cc1`: -60.1%; `CC1=C(C)C(=O)N(c2ccccn2)C1=O`: 11.4%. The same measure for `CC1N(C(=O)N2CCOCC2)CCN1S(=O)(=O)c1ccc(Cl)cc1` (stereo not shown): 4%; for `Cc1ccc(C)c(N2CCN(C(=O)C3CCCN(S(=O)(=O)c4c(C)[nH]c(=O)[nH]c4=O)C3)CC2)c1` (stereo not shown): 9.86%; for `O=C(NCCc1ccc2c(c1)OCCO2)c1cc2ccccc2o1`: -16.6%. Regarding `O=C(NCCCN1CCCC1=O)c1ccc(Cl)c(S(=O)(=O)N2CCCCC2)c1`, the “hERG current change (%, negative = inhibition) at 1uM” value is 9.57%. Next, `O=C(NCCN1CCN(C(=O)c2cccc(Br)c2)CC1)C(=O)NCc1ccccc1`: -11.2%; `Cc1c(NC(=O)c2cccc(-c3cc4ccccc4oc3=O)c2)cccc1-c1nc2ncccc2o1`: 12.7%; `c1ccc2c(NC3CCCC3)nnc(NC3CCCC3)c2c1`: -70.4%. Next, `CCOc1ccc(NC(=O)CN2CCN(Cc3c(F)cccc3F)CC2)cc1`: -50.7%; `Cc1n(C)c2cc(Cl)ccc2[n+]1Cc1ccccc1.[I-]`: 4.11%; `Cc1ccc(S(=O)(=O)N2CCCC2C(=O)Nn2cnnc2)cc1` (stereo not shown): 11.7%.

`CCS(=O)(=O)NC(C)c1nnc2n1-c1ccc(Br)cc1C(c1ccccc1Cl)=NC2` (stereo not shown): the “hERG current change (%, negative = inhibition) at 1uM” value is listed as -4.22%. The same measure for `CC(C)=CCCC(C)CN1CCC(n2nccc2NC(=O)c2ccccc2)CC1` (stereo not shown): -52.2%; for `CCOc1ccc(OCC)c(S(=O)(=O)NNC(=O)c2c(C)nc3ccccn23)c1`: 5.91%; for `COc1ccc(Cl)cc1NC(=O)CSc1nnc(Cc2cccn2C)n1-c1ccc(F)cc1`: 2.71%. With `Cc1cccc(OCC(=O)Nc2ccc3c(c2)nc(CCN2CCN(c4ccccn4)CC2)n3C)c1`, the “hERG current change (%, negative = inhibition) at 1uM” value is -67%. The same measure for `O=C(NCC(=O)N1CCN(c2cccc(Cl)c2)CC1)c1ccc(Br)o1`: -57.5%; for `Cc1ccc(C(=O)N2CCN(c3ccc([N+](=O)[O-])cc3-n3cccc3)CC2)cc1`: -16.4%. The same measure for `Cl.c1ccc2c(c1)nc1n2CCN1CCN1CCCC1`: 18.3%; for `CC(C)Oc1ccc(/C(O)=C2/C(=O)C(=O)N(Cc3cccnc3)C2c2ccco2)cc1` (stereo not shown): 14.2%. Next, `COCCN(C(=O)CSc1nc(-c2ccccc2)cn1N)c1c(N)n(Cc2ccccc2)c(=O)[nH]c1=O`: 3.04%; `CC(=O)N1CCN(Cc2nc3cc(NC(=O)Nc4ccccc4)ccc3n2C)CC1`: 15.5%; `Cc1cc(/C([O-])=C(/C(=S)Nc2ccc(F)cc2)[n+]2ccccc2)c(C)n1-c1ccc(F)cc1`: -1.77%.

With `CN1CCN(CC2(O)CCN(S(=O)(=O)c3ccc(Cl)cc3)CC2)CC1`, the “hERG current change (%, negative = inhibition) at 1uM” value was found to be -9.27%. Next, `Cc1ccc2nc(CSc3nnc(-c4ccco4)n3-c3ccccc3)cc(=O)n2c1`: -2.87%; `O=C(CSc1ccc2nnc(-c3ccccc3)n2n1)NCc1ccc2c(c1)OCO2`: -71%; `O=C(NCc1ccco1)c1n[nH]c(=O)c2ccccc12`: 11.8%. The same measure for `CCN1CCCC1CNc1ncnc2c1[nH]c1ccc(Cl)cc12` (stereo not shown): -85.5%; for `O=C(NCc1ccc2c(c1)OCO2)c1cc(-c2ccccc2Cl)on1`: 12.4%. Next, `C=CCSc1nnc(Cn2c(=O)sc3ccccc32)n1C`: -6.54%; `COc1cc(-c2nc3n(n2)C(c2ccncc2)C2=C(CCCC2=O)N3)cc(OC)c1OC` (stereo not shown): 26%; `CCCCN1C2=NC(c3ccccc3)CN2c2ccccc21.Cl` (stereo not shown): -50.5%.

For `CC(C)(C)c1ccc(CSc2cnn(C(C)(C)C)c(=O)c2Cl)cc1`, the “hERG current change (%, negative = inhibition) at 1uM” value amounted to 15.7%. `CCCn1c2ccccc2c2cnn(CC(=O)NC3CCCCC3)c(=O)c21`: the “hERG current change (%, negative = inhibition) at 1uM” value was 10.5%.

As to `CCOC(=O)C1(CCCc2ccccc2)CCN(C2CCCC2)CC1`, the “hERG current change (%, negative = inhibition) at 1uM” value was -66.1%.

Turning to `COc1ccccc1NC(=S)NC(=O)/C=C/c1cccs1`, the “hERG current change (%, negative = inhibition) at 1uM” value came out at 12.3%. Take `CN(C)CCOc1ccc2c(c1)Sc1ccccc1CC2=O.Cl`: the “hERG current change (%, negative = inhibition) at 1uM” value is given as -18.3%.
